Each structure is given as a SMILES string. Results filed as inconclusive are left out. Values without a mark were called inactive. Calls of active or inactive are those of the source. The call rests on the fitted dose curve; in most records, active means well fitted curve in the direction sought with a large enough effect; inconclusive means small, poorly fitted or top-dose-only effect, or another doubt; inactive means no such curve, though single readings can be large; an effect the other way counts as inactive or inconclusive.

The values below come from PubChem BioAssay (NCATS).

Test [1] has as its target Rap guanine nucleotide exchange factor 3 (Homo sapiens) (UniProt O95398). Description: Confirmatory qHTS for agonist of cAMP-regulated guanine nucleotide exchange factor 3 (EPAC1) (AID 1645881).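 Further: EPAC1 catalysed release of BODIPY-GDP from Rap1B seen as fluorescence loss; 100% = effect of cAMP agonist control; nearly all actives have a fitted effect of over 75% in size.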 For orientation: Quantitative high-throughput screening tests each substance at several concentrations.
In test [2] the target is Rap guanine nucleotide exchange factor 4 (Homo sapiens) (UniProt Q8WZA2). Description: Confirmatory qHTS for agonist of cAMP-regulated guanine nucleotide exchange factor 4 (EPAC2) (AID 1645884).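 Further: nucleotide exchange releases bodipy-GDP from Rap1 and this lowers its fluorescence; on the % scale 0 is the no-effect control and ±100 the full control effect; nearly all actives have a fitted effect of over 65% in size.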
Test [3] shares this target. Nature of the test: Confirmatory qHTS for antagonist of cAMP-regulated guanine nucleotide exchange factor 4 (EPAC2) (AID 1645885). Further: nearly all actives have a fitted effect of over 25% in size. On activity change, negative = inhibition: on the % scale 0 is the no-effect control and ±100 the full control effect.
The target of test [4] is Rap guanine nucleotide exchange factor 3 (Homo sapiens) (UniProt O95398). Nature of the test: Counterscreen qHTS for antagonist of cAMP-regulated guanine nucleotide exchange factor 3 (EPAC1) (AID 1645888).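 Further: fluorescence loss as bound BODIPY-GDP is released from Rap1B; % of control where 0% means no effect.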 The procedure, abridged:
(§1)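 Measured: fluorescence of BODIPY-GDP bound to Rap1B, which falls as exchange proceeds. Conditions include 50 uM competing GDP, 5 and 30 min reads, and a later cAMP challenge for antagonist detection.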

The target is the same in test [5]. Description: Counterscreen qHTS for agonist of cAMP-regulated guanine nucleotide exchange factor 3 (EPAC1) (AID 1645889). Further: nearly all actives have a fitted effect of over 40% in size. Further: potency means the concentration at half of the fitted maximal effect. On activation: % of control where 0% means no effect. The method in brief:
as §1
Background: A counterscreen serves to expose hits that act by an unwanted route or on another target.

Sequence of Rap guanine nucleotide exchange factor 4 (Homo sapiens) (Q8WZA2 whole entry, looked up): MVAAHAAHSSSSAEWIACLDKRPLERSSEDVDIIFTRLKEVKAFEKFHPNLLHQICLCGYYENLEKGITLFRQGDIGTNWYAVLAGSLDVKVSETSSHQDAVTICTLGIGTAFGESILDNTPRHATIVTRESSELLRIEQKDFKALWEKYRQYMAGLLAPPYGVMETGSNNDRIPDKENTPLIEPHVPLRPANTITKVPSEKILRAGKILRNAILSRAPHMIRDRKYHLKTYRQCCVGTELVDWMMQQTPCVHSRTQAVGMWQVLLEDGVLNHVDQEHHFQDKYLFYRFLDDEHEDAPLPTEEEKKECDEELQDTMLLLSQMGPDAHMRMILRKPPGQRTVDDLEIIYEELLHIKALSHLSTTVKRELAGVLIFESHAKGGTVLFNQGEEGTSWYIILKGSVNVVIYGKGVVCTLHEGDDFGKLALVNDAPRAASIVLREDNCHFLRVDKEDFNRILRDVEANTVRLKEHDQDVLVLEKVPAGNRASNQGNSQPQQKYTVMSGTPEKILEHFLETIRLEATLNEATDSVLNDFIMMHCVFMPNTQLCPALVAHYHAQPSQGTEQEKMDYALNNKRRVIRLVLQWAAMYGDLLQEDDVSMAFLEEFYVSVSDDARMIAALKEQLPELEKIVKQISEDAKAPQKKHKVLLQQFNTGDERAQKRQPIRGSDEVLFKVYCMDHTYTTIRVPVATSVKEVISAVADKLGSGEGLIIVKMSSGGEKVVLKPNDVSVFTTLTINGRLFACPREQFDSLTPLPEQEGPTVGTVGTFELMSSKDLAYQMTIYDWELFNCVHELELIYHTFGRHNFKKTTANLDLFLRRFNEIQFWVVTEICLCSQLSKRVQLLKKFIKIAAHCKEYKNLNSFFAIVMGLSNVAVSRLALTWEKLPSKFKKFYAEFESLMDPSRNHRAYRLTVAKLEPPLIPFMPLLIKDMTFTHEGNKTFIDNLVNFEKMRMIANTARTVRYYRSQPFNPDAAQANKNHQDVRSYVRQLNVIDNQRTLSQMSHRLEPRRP
Sequence of Rap guanine nucleotide exchange factor 3 (Homo sapiens) (O95398 whole entry, looked up): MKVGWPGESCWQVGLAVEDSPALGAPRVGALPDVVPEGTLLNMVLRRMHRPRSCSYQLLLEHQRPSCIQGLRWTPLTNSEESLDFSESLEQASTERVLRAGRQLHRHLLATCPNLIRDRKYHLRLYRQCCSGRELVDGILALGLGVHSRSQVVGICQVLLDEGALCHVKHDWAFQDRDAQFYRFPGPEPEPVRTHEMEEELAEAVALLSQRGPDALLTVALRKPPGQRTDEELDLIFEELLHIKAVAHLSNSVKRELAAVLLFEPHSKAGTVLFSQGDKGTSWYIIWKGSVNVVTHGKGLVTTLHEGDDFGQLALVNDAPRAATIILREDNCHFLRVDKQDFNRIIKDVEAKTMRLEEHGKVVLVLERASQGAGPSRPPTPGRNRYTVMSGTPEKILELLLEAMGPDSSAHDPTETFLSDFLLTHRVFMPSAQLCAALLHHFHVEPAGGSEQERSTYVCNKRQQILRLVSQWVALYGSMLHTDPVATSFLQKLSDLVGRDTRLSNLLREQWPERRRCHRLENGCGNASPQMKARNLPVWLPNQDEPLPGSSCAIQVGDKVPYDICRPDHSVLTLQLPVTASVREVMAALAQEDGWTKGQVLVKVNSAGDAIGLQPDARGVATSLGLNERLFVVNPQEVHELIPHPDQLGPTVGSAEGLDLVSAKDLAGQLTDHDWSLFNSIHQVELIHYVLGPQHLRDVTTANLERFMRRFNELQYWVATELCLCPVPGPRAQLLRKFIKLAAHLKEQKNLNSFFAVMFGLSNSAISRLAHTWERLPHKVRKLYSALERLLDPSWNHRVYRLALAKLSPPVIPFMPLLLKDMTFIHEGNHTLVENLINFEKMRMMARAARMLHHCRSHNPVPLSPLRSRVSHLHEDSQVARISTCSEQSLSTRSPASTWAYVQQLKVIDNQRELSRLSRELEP

Regarding `CC(=O)N1CCN(Cc2cc(=O)oc3ccc4ccccc4c23)CC1`, the Potency entry in test [1] and in test [3] was “inactive” in each case. The activation in test [2] is 4.37% [at 17.1 µM, percent relative to cAMP agonist control]; in test [5] it was 27.9% [at 30.8 µM]. Also, the activity change, negative = inhibition in test [4] was 9.94% [at 30.8 µM].
Turning to `N#C/C(=C/c1ccc(-c2ccc(S(N)(=O)=O)cc2)o1)c1nc2ccccc2s1`, the Potency result in test [1] and in test [3] was “inactive” each time. The activation in test [2] was -24.7% [at 17.1 µM, percent relative to cAMP agonist control]; in test [5], -62% [at 30.8 µM]. Also, the activity change, negative = inhibition in test [4] was 5.29% [at 30.8 µM].
Regarding `CC1(Cc2ccc(OC(F)(F)F)cc2)C(=O)Nc2ccc(OC(F)(F)F)cc21` (stereo not given), the Potency entry in test [1] and in test [3] was “inactive” in each case. The activation in test [2] is -11.8% [at 17.1 µM, percent relative to cAMP agonist control]; in test [5] it was 35.9% [at 30.8 µM]. In addition, the activity change, negative = inhibition in test [4] is -17.3% [at 30.8 µM].
Take `CCN(CC)c1ccc(/C=C2/C(=O)c3ccc(C(=O)O)cc3C2=O)cc1`: the Potency result in test [1] and in test [3] was “inactive” in each case. For the same molecule, the activation was 4.11% [at 17.1 µM, percent relative to cAMP agonist control] in test [2] and 9.24% [at 30.8 µM] in test [5]. For the same molecule, the activity change, negative = inhibition in test [4] was 8.07% [at 30.8 µM].
Regarding `COc1ccc(/C=N/NC(=O)c2cc(C(C)(C)C)[nH]n2)cc1COc1ccc(F)cc1F`, the Potency entry in test [1] and in test [3] was “inactive” in each case. Further, the activation in test [2] was 3.4% [at 17.1 µM, percent relative to cAMP agonist control]; in test [5], 19.8% [at 30.8 µM]. For the same molecule, the activity change, negative = inhibition in test [4] is -14.1% [at 30.8 µM].
As for `Oc1ccccc1CNc1ccc(OC(F)(F)F)cc1`, the Potency entry in test [1], in test [2], in test [3], in test [4] and in test [5] was “inactive” throughout.
For `CS(=O)(=O)N1CCN(c2ccc([N+](=O)[O-])c(NCc3ccc(Cl)cc3)c2)CC1`, the Potency entry in test [1] and in test [3] was “inactive” throughout. Moreover, the activation in test [2] was -0.717% [at 17.1 µM, percent relative to cAMP agonist control]; in test [5], 12% [at 30.8 µM]. In addition, the activity change, negative = inhibition in test [4] is -6.75% [at 30.8 µM].
Regarding `C[C@@H]1CC=C[C@@H]2[C@H]1C(=O)N(Cc1ccccc1)[C@H]2c1ccccc1Br`, the Potency entry in test [1], in test [2], in test [3], in test [4] and in test [5] was “inactive” in each case.
`O=c1[nH]c(C2CCN(S(=O)(=O)c3ccccc3F)CC2)nc2c1nnn2Cc1ccc(F)cc1`: the Potency result in test [1], in test [2], in test [3], in test [4] and in test [5] was “inactive” throughout.
As for `CCc1ccc(N=Nc2ccc(O)c3[nH]cnc23)cc1`, the Potency entry in test [1], in test [2], in test [3], in test [4] and in test [5] was “inactive” throughout.
Take `O=C(O)/C(=C\c1ccc(-c2ccc(F)cc2)o1)c1ccccc1`: the Potency result in test [1], in test [2], in test [3], in test [4] and in test [5] was “inactive” throughout.
As to `COc1cc(-c2cc(OC)c3c(C)oc(C)c3c(=O)c2)ccc1OC(=O)c1ccc(C)cc1`, the Potency entry in test [1], in test [2], in test [3], in test [4] and in test [5] was “inactive” in each case.
`O=C(COC(=O)[C@@H]1CC(O)CN1S(=O)(=O)c1ccc(Cl)c(Cl)c1)NC(=O)NCc1ccccc1` (stereo not given in full): the Potency entry in test [1], in test [2], in test [3], in test [4] and in test [5] was “inactive” throughout.
Take `Cc1cccc(NC(=O)c2ccc(-n3cncn3)c([N+](=O)[O-])c2)c1`: the Potency entry in test [1] and in test [3] was “inactive” throughout. Besides, the activation in test [2] is 2.79% [at 17.1 µM, percent relative to cAMP agonist control]; in test [5], 23.9% [at 30.8 µM]. Besides, the activity change, negative = inhibition in test [4] is -21.4% [at 30.8 µM].
In the case of `N#Cc1c(NC(=O)C2CC=CCC2C(=O)O)sc2c1CCCCCC2` (stereo not given), the Potency result in test [1] and in test [3] was “inactive” in each case. Moreover, the activation is -2.41% [at 17.1 µM, percent relative to cAMP agonist control] in test [2] and 6.58% [at 30.8 µM] in test [5]. Further, the activity change, negative = inhibition in test [4] is -15.2% [at 30.8 µM].
Take `O=C1/C(=C/c2cccc(F)c2)SC(=S)N1NS(=O)(=O)c1ccccc1`: the Potency result in test [1], in test [2], in test [3], in test [4] and in test [5] was “inactive” in each case.
Regarding `COc1ccc(OC)c(C(=O)/C=C/c2ccccc2C(F)(F)F)c1`, the Potency result in test [1], in test [2], in test [3], in test [4] and in test [5] was “inactive” in each case.
For the molecule `COC(=O)c1ccccc1NC(=O)Cn1nc(C(F)(F)F)c2c1CCCC2`, the Potency result in test [1], in test [2], in test [4] and in test [5] was “inactive” throughout. Moreover, the outcome in test [3] was “inactive [at 12.7 µM]”.
On to `Cc1cccc(NC(=O)COC(=O)c2c(-c3ccccc3)noc2C)c1`, for which the Potency entry in test [1] and in test [3] was “inactive” throughout. For the same molecule, the activation is 4.55% [at 17.1 µM, percent relative to cAMP agonist control] in test [2] and 24.2% [at 30.8 µM] in test [5]. Also, the activity change, negative = inhibition in test [4] is -6.85% [at 30.8 µM].
As to `CCOc1cccc(-c2c(C(=O)N/N=C/c3cccs3)nnn2-c2nonc2N)c1`, the Potency entry in test [1] and in test [3] was “inactive” each time. The activation in test [2] was 2.81% [at 17.1 µM, percent relative to cAMP agonist control]. The activity change, negative = inhibition in test [4] was 15% [at 30.8 µM]. For the same molecule, the Potency in test [5] is 10 µM (active).
With `CC(C)C[C@H](NC(=O)C1(c2ccccc2)CCN(C(=O)OC(C)(C)C)CC1)C(=O)N1CCC[C@H]1C(=O)O`, the Potency result in test [1], in test [2], in test [3], in test [4] and in test [5] was “inactive” in each case.
Take `Cn1c(N)c(C(=O)CSc2nnc(-c3c[nH]c4ccccc34)n2C2CC2)c(=O)[nH]c1=O`: the Potency entry in test [1] and in test [3] was “inactive” in each case. Also, the activation was 1.91% [at 17.1 µM, percent relative to cAMP agonist control] in test [2] and 17.7% [at 30.8 µM] in test [5]. Also, the activity change, negative = inhibition in test [4] is 2.97% [at 30.8 µM].
In the case of `C=CCN(CC=C)Cc1cc(=O)oc2cc(C)c(Cl)cc12`, the Potency result in test [1] and in test [3] was “inactive” each time. The activation was 4.33% [at 17.1 µM, percent relative to cAMP agonist control] in test [2] and 3.33% [at 30.8 µM] in test [5]. Moreover, the activity change, negative = inhibition in test [4] is -4.4% [at 30.8 µM].
`O=C(CSc1nc2ccsc2c(=O)n1NC(=O)c1ccccc1)Nc1nccs1`: the Potency entry in test [1], in test [2], in test [3], in test [4] and in test [5] was “inactive” throughout.
As for `CCOC(=O)C1=C(C)N=c2s/c(=C/c3cccc([N+](=O)[O-])c3O)c(=O)n2C1c1ccccc1` (stereo not given), the Potency entry in test [1], in test [2], in test [3], in test [4] and in test [5] was “inactive” in each case.
Regarding `O=C(NNc1c2ccccc2nc2ccccc12)c1ccccc1O`, the Potency entry in test [1], in test [2], in test [3], in test [4] and in test [5] was “inactive” throughout.
Turning to `COc1cc(/C=C2/SC(=O)NC2=O)ccc1OCc1ccccc1`, the Potency entry in test [1], in test [2], in test [3], in test [4] and in test [5] was “inactive” in each case.
In the case of `O=C(c1ccc(-c2nnc(Nc3cccc(Cl)c3)c3ccccc23)cc1)N1C[C@H]2C[C@H](C1)c1cccc(=O)n1C2`, the Potency result in test [1], in test [2], in test [3], in test [4] and in test [5] was “inactive” in each case.
For `CC(C)c1ccc(C2=CC(c3cccc(Cl)c3)n3ncnc3N2)cc1` (stereo not given), the Potency entry in test [1], in test [2], in test [4] and in test [5] was “inactive” each time. In addition, the outcome in test [3] was “inactive [at 12.7 µM]”.
Turning to `Cc1ccc2nc(-c3ccc(NC(=O)CSc4nccc(=O)[nH]4)cc3)sc2c1`, the Potency entry in test [1], in test [2], in test [3], in test [4] and in test [5] was “inactive” throughout.
For `O=C(CSc1nc(-c2ccc(F)cc2)nc2ccc(F)cc12)Nc1cccc(C(=O)O)c1`, the Potency entry in test [1], in test [2], in test [3], in test [4] and in test [5] was “inactive” each time.
Take `Cc1ccc(C(=O)OCC(=O)c2ccc(CC(=O)N3CCOCC3)s2)c(C)c1`: the Potency entry in test [1], in test [2], in test [3], in test [4] and in test [5] was “inactive” throughout.
Regarding `O=C(N/N=C/c1ccccc1O)/C(=C/c1ccccc1)CCO`, the Potency result in test [1], in test [2], in test [3], in test [4] and in test [5] was “inactive” each time.
In the case of `O=C(O)C(Cc1c[nH]c2ccccc12)NS(=O)(=O)c1ccc(Cl)c(C(F)(F)F)c1` (stereo not given), the Potency result in test [1] and in test [3] was “inactive” each time. The activation in test [2] was -2.68% [at 17.1 µM, percent relative to cAMP agonist control]; in test [5] it was 21.8% [at 30.8 µM]. Moreover, the activity change, negative = inhibition in test [4] is -4.37% [at 30.8 µM].
With `CC1=C(C(=O)OC2CCCCCC2)C(c2c(Cl)cccc2Cl)CC(=O)N1` (stereo not given), the Potency entry in test [1], in test [2], in test [3], in test [4] and in test [5] was “inactive” each time.
Take `N#CC(c1nc2ccccc2nc1OCCO)S(=O)(=O)c1ccccc1` (stereo not given): the Potency result in test [1] and in test [3] was “inactive” throughout. In addition, the activation in test [2] is -1.2% [at 17.1 µM, percent relative to cAMP agonist control]; in test [5], 20.5% [at 30.8 µM]. Besides, the activity change, negative = inhibition in test [4] was -25.3% [at 30.8 µM].
In the case of `CC(C)CCNc1c(-c2cccs2)nc2ccccn12`, the Potency entry in test [1], in test [2], in test [3], in test [4] and in test [5] was “inactive” in each case.
As for `Cc1cccc(C(=O)N=c2c(C#N)cc3c(=O)n4cccc(C)c4nc3n2Cc2ccco2)c1`, the Potency entry in test [1], in test [2], in test [3], in test [4] and in test [5] was “inactive” each time.
On to `O=C(CSc1ccc(-c2ccco2)nn1)c1ccc(F)cc1`, for which the Potency entry in test [1], in test [2], in test [3], in test [4] and in test [5] was “inactive” in each case.
On to `CC(C)(C)NC(=O)COC(=O)c1c2c(nc3ccccc13)CCC2`, for which the Potency result in test [1] and in test [3] was “inactive” each time. Besides, the activation in test [2] is 2.28% [at 17.1 µM, percent relative to cAMP agonist control]; in test [5] it was 16.3% [at 30.8 µM]. In test [4], the activity change, negative = inhibition is -10.2% [at 30.8 µM].
In the case of `CCOc1cc(/C=C/c2cc(C(=O)O)c3ccccc3n2)ccc1OC`, the Potency entry in test [1] and in test [3] was “inactive” in each case. The activation in test [2] is -3.6% [at 17.1 µM, percent relative to cAMP agonist control]; in test [5], 6.45% [at 30.8 µM]. For the same molecule, in test [4], the activity change, negative = inhibition was 8.54% [at 30.8 µM].
